# ATXN2 expr inh = ATXN2 expression inhibition; HEK-293 ATXN2-luciferase reporter, luminescence, 24 h; Potency, µM (series often up to 57 µM), most hits filed as inhibitors; 360,000 tested, 0.72% active; AID 1745845; further: nearly all actives have a fitted effect of over 55% in size
#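 qHTS (up to 57 uM final) was run with 24 h compound exposure of reporter cells at 37 °C. Each well was multiplexed: SteadyGlo luminescence measured ATXN2-luciferase expression after a fluorogenic Gly-Phe-AFC viability readout (25 uM final).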
# S2 tox = viability counter-screen for ATXN expression inhibitors; Potency, µM (doses to about 56.7 µM), hits mostly cytotoxic; S2 cells (HEK-293 line with an ATXN2-luciferase reporter) viability, CellTiter-Fluor protease fluorescence, 24 h; 400,000 tested, 0.49% active; AID 651635; further: nearly all actives have a fitted effect of over 40% in size
# HepG2 tox = HepG2 cytotoxicity, counter-screen for TGF-b inhibitors; Potency, µM (doses to about 46.1 µM), most hits filed as cytotoxic; HepG2 CAGA-GFP viability, ATP luminescence, 18 h; 410,000 tested, 0.76% active; AID 588856
#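 CellTiter-Glo luminescence gave cytotoxicity after 18 hours at 37 degrees C. The cells were HepG2 CAGA-GFP in 1% FBS DMEM, stimulated with 500 pg/mL TGF-beta after compound addition. %Activity was normalised to no-cell wells (complete cell-killing) and DMSO (no toxicity), and curves were fitted and classified.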
# IL1B secr inh = inhibitors of inflammasome signaling (IL-1 beta secretion) | THP-1 LPS/ATP IL-1B secretion, AlphaLISA, 16 h; stronger effect = lower value | activity change, % at 57.5 µM | 360,000 tested, 4.7% active; in the data active means activity change below about -50%; inconclusive means mostly about -30% to -49%
#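 Secreted IL-1B measured by AlphaLISA bead assay after 16 h compound exposure of THP-1 cells; compounds (final up to 57.5 uM) added 1 h before LPS (250 ng/mL) and ATP (1.25 mM) stimulation; lower signal means less secretion.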
# TGFb inhibitor = TGF-b pathway inhibition | 410,000 tested, 1.2% active | HepG2 CAGA-GFP TGF-b/SMAD3 reporter, GFP fluorescence, 18 h; TGF-beta stimulated, 500 pg/mL final | Potency, µM (top dose mostly 46.1 µM), actives largely listed as inhibitors | AID 588855; further: nearly all actives have a fitted effect of over 65% in size
#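 HEPG2 CAGA-GFP reporter cells (1000/well, DMEM with 1% FBS) received compounds, then recombinant TGF-beta at 500 pg/mL final for 18 hours at 37 degrees C. Per-cell GFP summed per well was normalised to unstimulated and stimulated DMSO controls before curve fitting.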
# Numbers stand for hits; – = inactive; ? = inconclusive; · = not tested or not shown. A selection: hits, their analogues and other compounds. The true share with any hit is near 5.7%. Unless noted, the call rests on the fitted dose curve; in most records, active means well fitted curve in the direction sought with a large enough effect; inconclusive means small, poorly fitted or top-dose-only effect, or another doubt; inactive means no such curve, though single readings can be large; an effect the other way counts as inactive or inconclusive.
SMILES,ATXN2 expr inh,S2 tox,HepG2 tox,IL1B secr inh,TGFb inhibitor
CCc1ccc(CNC(=O)CSc2c3c(nc4ccc(Cl)cc24)CCCC3)cc1,·,·,–,·,–
Cc1nn2c(NCc3ccccn3)cc(C(C)C)nc2c1-c1ccccc1,·,?,–,–,11µM
O=C(Nc1nc(-c2cccs2)cs1)c1ccc(S(=O)(=O)N2CCCC2)cc1,?,?,–,-72.5,?
O=C(NCc1ccco1)c1ccccc1-c1nc(-c2ccccc2)no1,–,–,2µM,–,–
O=[N+]([O-])c1ccc(/C=C/c2ccnc3ccccc23)cc1,·,·,–,·,–
Cc1ccc(C(=O)NCC(c2ccco2)S(=O)(=O)c2ccccc2)cc1C (centres undefined),–,?,–,·,–
Cc1nc(-c2ccc(S(=O)(=O)N(C)Cc3ccccc3)cc2)co1,?,–,–,·,–
CCN(CC)c1ccc(/C=C/c2ccccn2)cc1,·,·,–,·,–
CC(=O)Nc1cccc(NC(=O)CSc2ncc(C(=O)Nc3ccc(F)cc3)c(=O)n2C)c1,–,–,–,-100,–
CCOc1cc(C2CC(=O)Nc3nc(SCc4ccccc4)[nH]c(=O)c32)ccc1O (centres undefined),–,–,–,·,–
COc1ccc2ccccc2c1/C=N/NC(=O)c1nnn(-c2nonc2N)c1C(C)C,–,–,–,–,?
CCOC(=O)N1CCC(NC(=O)c2cnn(-c3ccc(OC)cc3)c2C2CCN(C(=O)OC(C)(C)C)CC2)CC1,·,·,–,·,?
Cc1ccc(Nc2c([N+](=O)[O-])cc(C(=O)N3CC(=O)Nc4ccccc43)cc2[N+](=O)[O-])c(C)c1,–,–,–,–,?
O=C(Nc1ccc2nccnc2c1)N1CCCCCC1,·,·,–,·,–
O=C(/C(=C/O)N=Nc1ccccc1)c1ccc(Cl)cc1,?,·,–,-101.7,–
COc1ccc(-c2nn(C)c3sc(C(=O)NCCN(C)C)cc23)cc1OC,?,?,–,?,–
CC(=O)c1ccc(OCCCOc2cccc3cccnc23)cc1,–,–,–,-69.8,–
O=C(Nc1ccccc1Cl)c1ccc(-n2cccn2)c([N+](=O)[O-])c1,–,–,–,-83.2,–
O=C(Nc1ccc(F)cc1)Nc1ccc(S(=O)(=O)N2CCCC2)cc1,·,?,–,–,?
COC(=O)c1ccc(/C=C(\C#N)c2nc3ccccc3s2)cc1,–,–,–,–,–
COC(=O)C1=C(C)N(Cc2ccccc2)C(=NCc2cc(OC)c(OC)c(OC)c2)N[C@H]1CCc1ccccc1,–,?,–,-58,–
COCCN1C(=O)N[C@@H](c2cccc(C(F)(F)F)c2)[C@H](C(C)=O)[C@H]1C,–,–,18µM,–,?
C/C(=N\NC(=O)c1ccc(Cl)cc1)c1cccnc1,–,–,–,–,–
O=C(Nc1nc(-c2ccccn2)cs1)c1ccc(-c2ccccc2F)o1,?,?,–,–,14µM
CCCCN(C(=O)CCCSc1nc2ccccc2[nH]1)c1c(N)n(Cc2ccccc2)c(=O)[nH]c1=O,–,–,–,-90,–
SMILES,ATXN2 expr inh,S2 tox,HepG2 tox,IL1B secr inh,TGFb inhibitor
COc1ccc(OC)c(NC(=O)c2cc3cc(C)ccc3n2C)c1,–,–,–,·,–
N#Cc1c(N)nc(N2CCCC2)c(C#N)c1-c1ccc(Cl)cc1,–,–,–,–,–
Fc1cc(Br)ccc1Nc1c2c(nc3nc(-c4cccs4)nn13)CCCC2,–,–,–,·,10µM
COc1ccc(-c2csc(N(CCCN(C)C)C(=O)c3ccccc3F)n2)cc1,·,–,–,?,?
COC(=O)COc1ccc(/C=N/NS(=O)(=O)c2ccccc2)cc1,–,–,–,-92.5,–
CCOc1cc2c(cc1OCC)C(c1c(F)cccc1Cl)CC(=O)N2 (centres undefined),–,–,–,·,?
CC(=O)Nc1ccc(C(=O)Nc2ccncc2)cc1,·,·,–,–,–

# Assay outcomes from PubChem BioAssay.
